Source: PubChem
VACV mCherry inh = vaccinia inhibition (mCherry reporter) | Potency, µM (titrated, usually from 36.5 µM), actives largely listed as inhibitors | 310,000 compounds, 0.63% hits | Vaccinia virus mCherry reporter infection, fluorescence | AID 720579; calls by dose curve; tested in A549 cells; also: nearly all actives have a fitted effect of over 35% in size
HCV inhibitor = blocks hepatitis C virus. Huh7.5.1 HCVcc-Cre infection, luciferase reporter, 44 h. Potency, µM (top dose mostly 41.8 µM), actives largely listed as inhibitors. 340,000 compounds, 3.4% hits; active = well fitted inhibition curve with a large enough effect; inconclusive = small, poorly fitted or top-dose-only effect, or another doubt; inactive = no such curve, though single readings can be large or run the other way
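Infectious HCVcc-Cre (~0.5 moi) was added to cells just after compound, with cells seeded 4 h earlier at 1,000 per well. Luciferase activity after 44 h culture reported infection; substrate was incubated 15 min at room temperature before reading.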
HCMV antiviral = inhibitors of human cytomegalovirus; 410,000 compounds, 4.5% hits; HFF cells, HCMV-luciferase reporter, 72 h; active compounds read low; activity change, negative = inhibition, % at 57.5 µM; in the data active = activity change below about -60%; inconclusive = no clear call, values can overlap the other calls; inactive = above about -39%
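Screen run at 2 compound doses on HFFs infected with reporter HCMV, MOI 1 PFU/cell. Luciferase activity from cell lysates at 72 h post infection gave inhibition relative to buffer-only and Salinomycin wells.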
VACV Venus inh = vaccinia inhibition (Venus reporter) | Vaccinia virus Venus reporter expression, fluorescence | Potency, µM (highest dose often 36.5 µM), most hits filed as inhibitors | 330,000 compounds, 0.46% hits | AID 720580; calls by dose curve; tested in A549 cells; also: nearly all actives have a fitted effect of over 30% in size
FMDV antiviral = foot and mouth disease virus antiviral activity. FMDV antiviral cell-based qHTS. 410,000 compounds, 1.2% hits. Potency, µM (highest dose often 57.9 µM), hits mostly inhibitors; calls by dose curve; tested in HEK293T cells; also: read-out not given here; nearly all actives have a fitted effect of over 45% in size
Each line names hits and unclear results; the compound was inactive in the other large screens. Compounds with a hit are over-represented: about 7.3% of the library has one in this group of screens.

CCC(C)Sc1ccc(-c2nc3ccccn3c2NCc2ccccc2)cc1OC (centres undefined)	VACV mCherry inh inconclusive, HCV inhibitor inconclusive, VACV Venus inh inconclusive, FMDV antiviral 39.8µM (no result: HCMV antiviral)
COc1cc(/C=C/c2nc3cc(Cl)ccc3c(=O)n2-c2cccc(C(F)(F)F)c2)cc(OC)c1OC	FMDV antiviral inconclusive (no result: HCV inhibitor)
CN(Cc1ccc2c(c1)OCCO2)C(=O)CSc1ncnc2sccc12	HCV inhibitor inconclusive, FMDV antiviral 40µM
Cc1nc2c(cnn2-c2ccccc2Cl)c(=O)n1-c1ccc(N2CCC(C)CC2)cc1	HCV inhibitor 13µM, HCMV antiviral -63 (no result: VACV mCherry inh, VACV Venus inh)
Cc1ccc(C(=O)Nc2sc(C)c(-c3ccccc3)c2C(N)=O)cc1[N+](=O)[O-]	HCMV antiviral inconclusive, FMDV antiviral 1.8µM
COc1cccc(C(c2nnnn2-c2ccc3c(c2)OCCO3)N2CCC(n3c(=O)[nH]c4ccccc43)CC2)c1OC (centres undefined)	HCMV antiviral -97.3 (no result: HCV inhibitor)
COc1cccc(OC)c1C(=O)Oc1ccc2c(c1)O/C(=C\c1ccncc1)C2=O	VACV mCherry inh inconclusive, HCMV antiviral -75.1, VACV Venus inh inconclusive, FMDV antiviral inconclusive
CCCCn1c(SCC(=O)Nc2nnc(C(C)C)s2)nc2c1c(=O)n(C)c(=O)n2C	HCV inhibitor inconclusive, HCMV antiviral -74.7 (no result: VACV mCherry inh, VACV Venus inh)
CCN(Cc1nc2ccccc2c(=O)[nH]1)C(=O)c1cccc(OCc2c(C)noc2C)c1	HCV inhibitor inconclusive, HCMV antiviral -99.6, FMDV antiviral inconclusive
COC(=O)C1=C(c2cc3ccccc3s2)C[C@@H]2CC[C@H]1N2C(=O)NCC1CC1	HCV inhibitor inconclusive
Cc1ccc(NC(=O)CN(C)C(=O)c2cccnc2Nc2cccc(C(F)(F)F)c2)cc1	HCV inhibitor inconclusive, HCMV antiviral -60 (no result: VACV mCherry inh, VACV Venus inh)
N#Cc1cccc(NC(=O)N2CC[C@@]3(CCCN(C(=O)c4cc(C(F)(F)F)cc(C(F)(F)F)c4)C3)C2)c1	none (no result: VACV mCherry inh, HCV inhibitor, HCMV antiviral, VACV Venus inh)
CCOC(=O)C1C(C(=O)OC)=C(c2ccc(OC)cc2)c2ccccc2N1S(=O)(=O)C(F)(F)F (centres undefined)	HCV inhibitor 11.2µM, FMDV antiviral inconclusive
OCCN1CCN(CC/C=C2/c3ccccc3Sc3ccc(C(F)(F)F)cc32)CC1	HCV inhibitor 0.891µM
CCOc1ccc(OCC(=O)Nc2nccs2)cc1	FMDV antiviral 8.91µM (no result: HCMV antiviral)
Cc1ccc2c(c1)C(C)(c1ccccc1)CC(C)(C)N2C(=O)c1ccc(F)cc1 (centres undefined)	HCMV antiviral inconclusive, FMDV antiviral inconclusive (no result: HCV inhibitor)
[N-]=[N+]=NC(c1ccccc1)C(NC(=O)c1cc(C(F)(F)F)cc(C(F)(F)F)c1)c1ccccc1 (centres undefined)	HCMV antiviral inconclusive, FMDV antiviral 25.1µM (no result: HCV inhibitor)
Cc1ccc(NC(=O)c2ccc(Cl)c(S(=O)(=O)Nc3c(C)n(C)n(-c4ccccc4)c3=O)c2)cc1Cl	VACV mCherry inh inconclusive, HCV inhibitor inconclusive
COc1ccc2cc3cc(C(=O)NCc4ccc5c(c4)OCO5)oc3nc2c1	none
N#CCCNS(=O)(=O)c1ccc(C(=O)OCCCOC(=O)c2ccc(S(=O)(=O)NCCC#N)cc2)cc1	none (no result: VACV mCherry inh, VACV Venus inh)
COc1ccc(-c2nnc(-c3ccc(Br)o3)o2)cc1OC	HCMV antiviral -107 (no result: VACV mCherry inh, VACV Venus inh)
Cc1ccc(/C=N/n2c(=O)c(C(C)(C)C)nn3cnnc23)cc1	none
CC(C)c1ccc(CNc2nc(-c3ccco3)nn2C(=O)c2ccc([N+](=O)[O-])cc2)cc1	none (no result: HCV inhibitor)
Cc1cc(C)c2nccc(/C=C/c3ccc(N(C)C)cc3)c2c1	none (no result: HCV inhibitor, HCMV antiviral, FMDV antiviral)
COc1cc(/C=N/Nc2ccccn2)ccc1OCC(C)C	VACV mCherry inh inconclusive, HCV inhibitor 8.91µM
COC(=O)c1ccccc1S(=O)(=O)N1CCC(NC(=O)C(Cc2cccc(OC)c2OC)NC(C)=O)CC1 (centres undefined)	none
COC(=O)c1cc(O)cc(OC)c1Oc1cc(C)cc(O)c1C(=O)O	VACV mCherry inh inconclusive, HCMV antiviral -106, VACV Venus inh inconclusive
C=CCn1c(C2CCCCC2)n[nH]c1=S	HCMV antiviral -97, FMDV antiviral inconclusive
O=c1[nH]c2ccccc2n1C1CCN(C(c2ccccc2OC(F)(F)F)c2nnnn2-c2ccc3c(c2)OCCO3)CC1 (centres undefined)	VACV mCherry inh inconclusive, HCMV antiviral -106.2, VACV Venus inh inconclusive, FMDV antiviral inconclusive (no result: HCV inhibitor)
COc1ccc(Cn2c(-c3ccc(OC)cc3)nc3ccccc32)cc1	HCV inhibitor inconclusive
O=C(N=C1SC2CS(=O)(=O)CC2N1c1cccc(Cl)c1Cl)C1CC1 (centres undefined)	none (no result: VACV mCherry inh, VACV Venus inh)
O=C(NC1CCCC1)C(c1ccccn1)N(C(=O)c1csnn1)c1ccccc1Br (centres undefined)	none
Cc1cccc(/C=C/c2nc3ccccc3c(=O)n2Cc2ccccc2)c1	HCV inhibitor inconclusive, HCMV antiviral -83.1, FMDV antiviral inconclusive
CCc1cccc(NC(=O)c2cccc3c2C(=O)N(CC2CCCO2)C3)c1 (centres undefined)	HCV inhibitor 11µM
Cc1ccc(CC(=O)Nc2nccs2)cc1	HCMV antiviral -66.8 (no result: VACV mCherry inh, VACV Venus inh)
O=C(Cc1ccc(F)cc1)Nc1nccs1	none (no result: VACV mCherry inh, VACV Venus inh)
COc1ccc(N(Cc2cccs2)C(=O)Nc2cccc(Cl)c2)cc1	none (no result: HCV inhibitor)
O=C1C=CC(O)C2(CO)OC12 (centres undefined)	FMDV antiviral 28µM (no result: HCV inhibitor)
C[n+]1c(-c2ccccc2)cc(-c2ccc(Cl)cc2)cc1-c1ccccc1	HCMV antiviral inconclusive, FMDV antiviral inconclusive
COc1cccc(Cn2c(=O)cnc3cnc(OC)nc32)c1	none (no result: VACV mCherry inh, HCV inhibitor, HCMV antiviral, VACV Venus inh)
COc1cc(OC)cc(C(=O)NCC(c2cccs2)S(=O)(=O)c2ccc(F)c(C)c2)c1 (centres undefined)	none (no result: HCV inhibitor)
CCOc1ccc(CCNC(=O)C2CCN(C(=O)c3cc4sccc4n3CC)CC2)cc1OCC	FMDV antiviral inconclusive (no result: HCV inhibitor)
Cc1cccc(N2CCN(c3ccc4cc(S(=O)(=O)N5CCCCC5)ccc4n3)CC2)c1C	HCMV antiviral inconclusive, FMDV antiviral inconclusive
CCOC(=O)c1nn2c(C(F)(F)F)cc(-c3ccc(OC)cc3)nc2c1Br	HCV inhibitor inconclusive (no result: VACV mCherry inh, VACV Venus inh)
O=c1oc2c(-c3cccc(F)c3)cc(O)cc2s1	none (no result: VACV mCherry inh, VACV Venus inh)
Cc1cccc(C2(c3cccc(C)c3)CC2C(=O)Nc2ccc([N+](=O)[O-])cc2O)c1 (centres undefined)	VACV mCherry inh inconclusive, HCV inhibitor inconclusive, HCMV antiviral -104.2, VACV Venus inh inconclusive, FMDV antiviral inconclusive
CCOC(=O)C1OC1C(=O)NC(CC(C)C)C(=O)NCCC(C)C (centres undefined)	none (no result: HCV inhibitor, HCMV antiviral)
CC(C)N(Cc1ccccc1)C(=O)CN1C(=O)NC2(CCCC2)C1=O	none (no result: VACV mCherry inh, VACV Venus inh)
CCOc1ccc(/C=N/Nc2ccccn2)cc1OC	none
O=[N+]([O-])c1ccc2nc(-[n+]3c(-c4ccccc4)cc(-c4ccccc4)cc3-c3ccccc3)[nH]c2c1	VACV mCherry inh inconclusive, HCV inhibitor inconclusive, VACV Venus inh inconclusive (no result: HCMV antiviral)
O=C(O)c1cccc(COc2ccccc2Cl)c1	HCMV antiviral inconclusive, FMDV antiviral 1.41µM (no result: VACV mCherry inh, VACV Venus inh)
Cn1c(/C=N/NC(=O)c2ccccc2Br)nc2ccccc21	none (no result: FMDV antiviral)
C=CCNC(=O)C1CC1(c1cccc(C)c1)c1cccc(C)c1 (centres undefined)	none
Cc1ccc(-c2cnc(C3CC3)o2)cc1S(=O)(=O)Nc1ccccc1	HCV inhibitor inconclusive (no result: VACV mCherry inh, HCMV antiviral, VACV Venus inh)
COC(=O)C1=C(c2cc3ccccc3s2)C[C@@H]2CC[C@H]1N2C(=O)NCc1ccc(C(F)(F)F)cc1	HCV inhibitor 11µM, VACV Venus inh inconclusive
Cc1ccc(C(=O)NNc2ncnc3c2cnn3C)cc1	none
